Insulin prom inh: TRM-6 insulin promoter activity inhibition. actives 0.9% (n = 130,000). inhibition, % at 2 µM. TRM-6 cells (human fetal islet line), insulin promoter-eGFP reporter, imaging; reporter expression induced with tamoxifen;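 active means inhibition above the mean plus 3 SD, with well images judged a real hit on visual review, cut at about 60% in these data, passing the limit was not always enough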
Ins promoter up: MIN6 insulin promoter up-regulation. MIN6 insulin promoter-GFP reporter, high-content imaging; active compounds read high. z-score at 5 µM. actives 0.3% (n = 190,000);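 active means z-score above 3 at 5 µM with at least 500 cells counted in the well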
S1P4 antagonist: antagonists of human S1P4 receptor. actives 0.26% (n = 220,000). S1P4-expressing cells, antagonist mode, reporter read-out. O95977. inhibition, % at 4.98 µM. AID 1510; in the data active means inhibition above about 29%;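 further: 0% = wells stimulated with agonist and 100% = vehicle wells without agonist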
Target sequence (O95977 whole entry, looked up): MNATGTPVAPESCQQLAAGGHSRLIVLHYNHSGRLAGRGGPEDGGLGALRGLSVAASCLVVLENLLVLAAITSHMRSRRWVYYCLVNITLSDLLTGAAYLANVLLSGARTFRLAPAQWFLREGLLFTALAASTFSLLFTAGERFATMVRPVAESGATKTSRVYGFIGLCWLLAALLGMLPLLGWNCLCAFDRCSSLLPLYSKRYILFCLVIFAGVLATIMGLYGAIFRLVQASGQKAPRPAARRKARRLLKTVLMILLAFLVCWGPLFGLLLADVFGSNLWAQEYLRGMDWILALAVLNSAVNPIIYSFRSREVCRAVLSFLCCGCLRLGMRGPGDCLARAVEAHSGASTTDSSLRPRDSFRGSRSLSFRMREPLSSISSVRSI
S1P3 antag: antagonists of human S1P3 receptor. actives 0.27% (n = 170,000). AID 485. CHO S1P3 NFAT-BLA reporter, FRET fluorescence, antagonist mode. inhibition, % at 4.98 µM;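 active means inhibition above the plate cutoff, the mean inhibition of test wells on that plate plus 3 SD, cut at about 28% in these data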;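 further: cells challenged with S1P at its EC80 of 0.8 µM; blue over green emission ratio from cleaved BLA substrate after 4 h stimulation; 0% = S1P-stimulated wells and 100% = unstimulated DMSO-only wells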
Hsp70 activator: switches on Hsp70 transcription; AID 1203; activation, % at 10 µM; HeLa Hsp70 promoter luciferase reporter, luminescence; scaled: vehicle 0, proteasome-inhibitor control 100%; actives 0.04% (n = 200,000);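 active means activation above the mean across all tested compounds plus 3 SD, cutoff set per campaign, cut at about 5.5% in these data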;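 further: 100% = MG132 at 30 µM as the positive control and 0% = DMSO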
S1P4 ag: human S1P4 receptor agonism; S1P4-expressing cell line, agonist reporter assay; activation, % at 4.98 µM; actives 0.35% (n = 220,000); AID 1509; in the data active means activation above about 11%;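 further: 0% = DMSO vehicle and 100% = reference agonist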
S1P4 agonist cf: confirmation of human S1P4 receptor agonists; AID 1523; shares compounds with S1P4 ag; S1P4 agonist cell-based reporter assay; actives 7% (n = 740); activation, % at 4.98 µM; in the data active means activation above about 12%;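 further: 0% = vehicle and 100% = full reference agonist response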
S1P1 agonist: human S1P1 agonism as S1P4 agonist counter-screen; shares compounds with S1P4 ag; S1P1 agonist cell-based assay, activation; activation, % at 4.98 µM; actives 4% (n = 740); AID 1563; in the data active means activation above about 21%;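 further: 0% = vehicle wells and 100% = reference agonist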
* = called active by the depositor. Hits are enriched below; roughly 1.5% of the tested compounds scored in any of these assays.

How did COCCCNC(=O)c1cc(S(=O)(=O)N2CCOCC2)ccc1SCc1cccc(OC)c1OC do in these assays?
Ins promoter up: 0.47; S1P4 antagonist: 7.2; S1P3 antag: -2.4; Hsp70 activator: 0.4; S1P4 ag: 0.2

What do the screens show for `COCCCn1c(=N)c(C(=O)NC2CCCCC2)cc2c(=O)n3ccccc3nc21`?
Insulin prom inh: -28.6; Ins promoter up: -0.05; S1P4 antagonist: -24.6; Hsp70 activator: 0.4; S1P4 ag: 12.9*; S1P4 agonist cf: 3.0; S1P1 agonist: 2.2

Results for O=C(NCc1ccc(Cl)cc1)c1n[nH]c([N+](=O)[O-])c1Cl ?
Ins promoter up: 1.3; S1P4 antagonist: -8.4; S1P3 antag: -17.0; Hsp70 activator: 0.0; S1P4 ag: 0.1

How did O=C(CCSc1nnc(-c2ccccc2)o1)N1CCOCC1 do in these assays?
Insulin prom inh: 37.1; Ins promoter up: inconclusive; S1P4 antagonist: -1.9; S1P3 antag: -9.6; Hsp70 activator: -0.3; S1P4 ag: 27.6*; S1P4 agonist cf: -1.7; S1P1 agonist: 1.0

Results for Cc1ccc(S(=O)(=O)CNC(=O)c2ccccc2)cc1 ?
Insulin prom inh: -41.9; Ins promoter up: -0.71; S1P4 antagonist: -2.0; S1P3 antag: -8.8; Hsp70 activator: -0.5; S1P4 ag: 23.9*; S1P4 agonist cf: -2.4; S1P1 agonist: 1.3

What do the screens show for `CSc1nc(N)n2nc(C(C)(C)C)cc2n1`?
Ins promoter up: 1.89; S1P4 antagonist: -16.9; S1P3 antag: -4.4; S1P4 ag: 22.7*; S1P4 agonist cf: -2.4; S1P1 agonist: -5.0

Results for Cc1ccccc1-n1c(SCC(=O)N/N=C/C=C/c2ccccc2[N+](=O)[O-])nc2ccccc2c1=O ?
Insulin prom inh: 52.4; Ins promoter up: -1.02; S1P4 antagonist: -14.8; S1P3 antag: 15.3; Hsp70 activator: -0.2; S1P4 ag: 14.1*; S1P4 agonist cf: -2.9; S1P1 agonist: -11.6

How did CCOC(=O)Cc1nnc2c(Nc3ccccc3F)nc3nonc3n12 do in these assays?
Insulin prom inh: -323.8; Ins promoter up: -0.23; S1P4 antagonist: -20.6; S1P3 antag: 8.9; Hsp70 activator: -0.1; S1P4 ag: 38.0*; S1P4 agonist cf: -1.5; S1P1 agonist: 4.4

What do the screens show for `COc1ccc(C(=O)NC(NC(=O)c2ccc(OC)c(OC)c2)c2ccccc2F)cc1OC`?
Insulin prom inh: 28.6; Ins promoter up: 1.2; S1P4 antagonist: -8.0; S1P3 antag: 5.5; Hsp70 activator: 0.5; S1P4 ag: 0.2

What do the screens show for `COc1ccc(OC)c(S(=O)(=O)n2nnc3ccccc32)c1`?
Insulin prom inh: -3.0; Ins promoter up: 0.09; S1P4 antagonist: -28.7; S1P3 antag: -17.6; Hsp70 activator: -0.4; S1P4 ag: 1.9

Results for Nc1nonc1NC(=O)CSc1ncccc1C(=O)O ?
Insulin prom inh: -13.9; Ins promoter up: 0.1; S1P4 antagonist: 1.0; S1P3 antag: -27.7; Hsp70 activator: -0.3; S1P4 ag: 44.8*; S1P4 agonist cf: -2.1; S1P1 agonist: -1.2

What do the screens show for `O=C(CN1CCc2ccccc2C1)Nc1cccc(S(=O)(=O)N2CCCC2)c1`?
Ins promoter up: 0.26; S1P4 antagonist: -6.2; S1P3 antag: -18.2; Hsp70 activator: 0.1; S1P4 ag: 0.4

How did O=C(COC(=O)c1cccc(C(F)(F)F)c1)NCc1ccccc1 do in these assays?
Insulin prom inh: -57.1; Ins promoter up: -0.05; S1P4 antagonist: -1.4; S1P3 antag: -9.5; Hsp70 activator: -0.3; S1P4 ag: 22.7*; S1P4 agonist cf: -1.0; S1P1 agonist: 7.2

Results for COc1ccc(-c2nnc(SCc3ccccc3F)o2)cc1OC ?
Insulin prom inh: 19.4; Ins promoter up: 0.27; S1P4 antagonist: -10.3; S1P3 antag: 17.8; Hsp70 activator: -0.2; S1P4 ag: 0.2

Results for COc1ccc(C(=O)Nc2cccc(C)c2)cc1S(=O)(=O)N1CCOCC1 ?
Insulin prom inh: 0.0; Ins promoter up: -0.35; S1P4 antagonist: -35.4; S1P3 antag: -6.8; Hsp70 activator: 0.5; S1P4 ag: 0.8

Results for CCOC(=O)c1cccc(P(C)(C)=O)c1 ?
Insulin prom inh: -15.6; Ins promoter up: -0.3; S1P4 antagonist: -10.3; S1P3 antag: -29.5; Hsp70 activator: -0.2; S1P4 ag: 0.6

How did N#Cc1cn(CC(=O)N2CCc3ccccc3C2)c2ccccc12 do in these assays?
Insulin prom inh: 14.3; Ins promoter up: -0.63; S1P4 antagonist: -9.2; Hsp70 activator: 0.1; S1P4 ag: 1.2

What do the screens show for `CN1CCN(CC(O)COc2ccc(C34CC5CC(CC(C5)C3)C4)cc2)CC1` (stereo not given)?
Ins promoter up: -1.68; S1P4 antagonist: -12.0; S1P3 antag: -20.0; Hsp70 activator: -0.3; S1P4 ag: -0.7

How did CN1CCN(Cc2c(O)ccc3cc(Br)ccc23)CC1 do in these assays?
Insulin prom inh: 40.0; Ins promoter up: 0.31; S1P4 antagonist: -2.9; S1P3 antag: -10.4; Hsp70 activator: -0.5; S1P4 ag: 32.1*; S1P4 agonist cf: -2.6; S1P1 agonist: -4.8

Results for C=CCN1C(=O)/C(=c2\sc3nc(=O)c(Cc4ccccc4)nn3c2=O)c2ccccc21 ?
Ins promoter up: -0.22; S1P4 antagonist: -6.7; S1P3 antag: -4.1; S1P4 ag: 27.3*; S1P4 agonist cf: -1.4; S1P1 agonist: 0.8

What do the screens show for `CCc1cccc(Nc2cc(C)nc3ncnn23)c1`?
Insulin prom inh: 45.0; Ins promoter up: -0.86; S1P4 antagonist: -0.2; S1P3 antag: 9.9; Hsp70 activator: 0.2; S1P4 ag: 156.3*; S1P4 agonist cf: -3.2; S1P1 agonist: -4.1

Results for c1ccc(-c2nccc(-c3ccc(-n4cnc5ccccc54)cc3)n2)cc1 ?
Insulin prom inh: 0.0; S1P4 antagonist: -11.3; Hsp70 activator: -0.1; S1P4 ag: 82.7*; S1P4 agonist cf: -1.4; S1P1 agonist: 5.1

What do the screens show for `Cc1ccc(S(=O)(=O)CC(=O)c2ccc(C)c([N+](=O)[O-])c2)cc1`?
Insulin prom inh: 42.9; Ins promoter up: 0.31; S1P4 antagonist: -5.2; Hsp70 activator: -0.2; S1P4 ag: -0.1

What do the screens show for `COCCCN1C(=O)c2ccccc2C1C(=O)NC1CCCCCC1` (stereo not given)?
Insulin prom inh: -72.2; Ins promoter up: 0.66; S1P4 antagonist: -12.2; S1P3 antag: -16.7; Hsp70 activator: 0.2; S1P4 ag: 1.2

Screening data (PubChem)
